This assay can be described thus: chemical genetic growth profiling, strain panel (AID 1159580).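 Also: tested at 20 µM; growth read once vehicle control cultures reached saturation at 30 °C; 1 = growth at the plate median or of vehicle wells; lower values mean less growth of the strain.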 The settings on record: growth OD.
Setting [1] is: S. cerevisiae deletion strains, locus YGR078C, strain PAC10, hits give low values.
Where [2] appears, read: S. cerevisiae deletion strains, locus YNL153C, strain GIM3, hits give low values.
Where [3] appears, read: S. cerevisiae deletion strains, locus YAL013W, strain DEP1, hits give low values.
Setting [4] is: S. cerevisiae deletion strains, locus YBR229C, strain ROT2, hits give low values.
Where [5] appears, read: S. cerevisiae deletion strains, locus YDL101C, strain DUN1, hits give low values.
[6] abbreviates: S. cerevisiae deletion strains, locus YDR150W, strain NUM1, hits give low values.
[7] abbreviates: S. cerevisiae deletion strains, locus YEL061C, strain CIN8, hits give low values.
[8] abbreviates: S. cerevisiae deletion strains, locus YHR030C, strain SLT2, hits give low values.
Setting [9] is: S. cerevisiae deletion strains, locus YHR087W, strain rtc3, hits give low values.
Setting [10] is: S. cerevisiae deletion strains, locus YJR043C, strain POL32, hits give low values.
Where [11] appears, read: S. cerevisiae deletion strains, locus YJR075W, strain HOC1, hits give low values.
Setting [12] is: S. cerevisiae deletion strains, locus YLR039C, strain RIC1, hits give low values.
Setting [13] is: S. cerevisiae deletion strains, locus YLR058C, strain SHM2 (second series), hits give low values.
[14] abbreviates: S. cerevisiae deletion strains, locus YLR085C, strain ARP6, hits give low values.
The mark [15] stands for this setting: S. cerevisiae deletion strains, locus YLR262C, strain YPT6, hits give low values.
Where [16] appears, read: S. cerevisiae deletion strains, locus YML094W, strain GIM5, hits give low values.
[17] abbreviates: S. cerevisiae deletion strains, locus YMR219W, strain ESC1, hits give low values.
Where [18] appears, read: S. cerevisiae deletion strains, locus YMR263W, strain SAP30, hits give low values.
Where [19] appears, read: S. cerevisiae deletion strains, locus YNL298W, strain CLA4 (second series), hits give low values.
Where [20] appears, read: S. cerevisiae deletion strains, locus YNL322C, strain KRE1, hits give low values.
[21] abbreviates: S. cerevisiae deletion strains, locus YNR030W, strain Alg12, hits give low values.
Setting [22] is: S. cerevisiae deletion strains, locus YPL055C, strain LGE1, hits give low values.
The mark [23] stands for this setting: S. cerevisiae deletion strains, locus YPL241C, strain CIN2, hits give low values.
Where [24] appears, read: S. cerevisiae deletion strains, locus YPR135W, strain CTF4, hits give low values.

The whole screen tested about 5,500 compounds, of which about 2,000 (36%) were called active. Inconclusive results (about 18%) are left out. The list shows a part of the results. Values without a mark were called inactive. Rule as the data show it: active = normalized growth mostly below about 0.91 (no sharp cut-off); inconclusive = no clear call, values can overlap the other calls; inactive = mostly above about 0.92.

Regarding `COc1cc([C@@H]2c3cc4c(cc3[C@H](O)C3COC(=O)[C@@H]32)OCO4)cc(OC)c1OC` (stereo not given in full), the normalized growth is, setting by setting: (S. cerevisiae deletion strains, locus YAL040C, strain CLN3, hits give low values) 1.06; (S. cerevisiae deletion strains, locus YCL061C, strain MRC1 (second series), hits give low values) 0.999; (S. cerevisiae deletion strains, locus YDR363W, strain ESC2, hits give low values) 1; (S. cerevisiae deletion strains, locus YER002W, strain NOP16, hits give low values) 1.02; under setting [1], 1.02; under setting [2], 1.04. The normalized growth is, setting by setting: (S. cerevisiae deletion strains, locus YNL175C, strain NOP13, hits give low values) 1.02; (S. cerevisiae deletion strains, locus YNL197C, strain WHI3, hits give low values) 1; (S. cerevisiae deletion strains, locus YNL224C, strain SQS1, hits give low values) 1; (S. cerevisiae deletion strains, locus YOR083W, strain WHI5 (second series), hits give low values) 1.
`C/C(=N/O)c1ccn(S(=O)(=O)c2ccc(Cl)cc2)c1`: the normalized growth is, setting by setting: under setting [3], 0.998; under setting [4], 1.02; (S. cerevisiae deletion strains, locus YCL061C, strain MRC1, hits give low values) 1.05; under setting [5], 1.03; (S. cerevisiae deletion strains, locus YDL134C, strain PPH21, hits give low values) 1; under setting [6], 0.891. Moreover, the normalized growth runs as follows: under setting [7], 0.983; under setting [1], 1.01; under setting [8], 1.02; under setting [9], 0.992; under setting [10], 1.05; under setting [11], 1.02. For the same compound, the normalized growth (S. cerevisiae deletion strains, locus YKL190W, strain CNB1, hits give low values) was 0.995; the normalized growth under setting [12] is 1.04; the normalized growth under setting [13] was 0.978; the normalized growth under setting [14] was 0.99; the normalized growth under setting [15] is 1.04; the normalized growth under setting [16] is 1.02. Moreover, the normalized growth is, setting by setting: under setting [17], 0.996; under setting [18], 0.998; (S. cerevisiae deletion strains, locus YNL128W, strain TEP1, hits give low values) 1; under setting [2], 1.05; under setting [19], 1.02; under setting [20], 0.983. Further, the normalized growth runs as follows: under setting [21], 1; under setting [22], 0.989; under setting [23], 1; under setting [24], 1.06; (S. cerevisiae strains, strain wild type, hits give low values) 1.01.
As for `CC(=N/O)/C(C)=C/c1ccc(Cl)cc1`, the normalized growth was 0.8 (active) under setting [3]; 0.822 (active) under setting [4]; 0.835 (active) under setting [5]; 0.847 under setting [6]; 0.648 (active) under setting [7]; 0.752 (active) under setting [1]. For the same compound, the normalized growth by setting is: (S. cerevisiae deletion strains, locus YGR229C, strain SMI1, hits give low values) 0.898 (active); under setting [8], 0.165 (active); under setting [9], 0.785 (active); under setting [10], 0.824 (active); under setting [11], 0.521 (active); under setting [12], 0.327 (active). In addition, the normalized growth runs as follows: under setting [13], 0.848 (active); under setting [14], 0.164 (active); under setting [15], 0.311 (active); under setting [16], 0.712 (active); under setting [17], 0.855 (active); under setting [18], 0.837 (active). The normalized growth is, setting by setting: under setting [2], 0.852 (active); under setting [19], 0.441 (active); under setting [20], 0.885 (active); under setting [21], 0.555 (active); (S. cerevisiae deletion strains, locus YOL006C, strain TOP1, hits give low values) 0.305 (active); under setting [22], 0.56 (active). The normalized growth reads like this: under setting [23], 0.502 (active); under setting [24], 0.231 (active).

The record behind these values is PubChem BioAssay AID1159580 (chemical genetic matrix, 2015).
